These results are taken from PubChem BioAssay.

Each structure is given as a SMILES string. Active and inactive are the calls of the source.

Assay [1] is described as follows: optical density shifts of acrAB sulA E. coli – strain DRC41, OD650, 48 h, E. coli filamentation inducer project, primary screen (AID 1152).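 Also: E. coli MC1000 strain DRC41 lacking acrAB efflux pump and sulA.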 Particulars: higher = more signal, called active from +8 up or from −8 down.
The nature of assay [2]: probe aLefty1 binding on compound microarray – biochemical, small-molecule microarray, 635/667 nm fluorescence, primary screen (AID 1153).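 Also: score merges spot fluorescence with signal-to-noise ratio from the scanned slide images.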 Particulars: higher = more signal.
Assay [3] is described as follows: plasmodial surface anion channel blockers, osmotic lysis – cell-based, P. falciparum Indochina, OD700, 1 h, primary screen (AID 1154). Particulars: P. falciparum Indochina infected RBC osmotic lysis, higher = more signal, called active from +8 up or from −8 down.
A short description of assay [4]: plasmodial surface anion channel blockers, osmotic lysis – cell-based, P. falciparum Indochina, OD700, 2 h, primary screen (AID 1155).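 Also: lysis reports solute entry through the parasite surface anion channel PSAC.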 Conditions: P. falciparum Indochina infected erythrocytes, higher = more signal, called active from +8 up or from −8 down.
Assay [5] in a line: changes in parasitized red cell lysis, either direction – P. falciparum Indochina, OD700, 3 h, PSAC antagonist project, primary screen (AID 1156). Conditions: P. falciparum-infected erythrocytes, osmotic lysis, higher = more signal, called active from +8 up or from −8 down.
Assay [6] in a line: plasmodial surface anion channel blockers, osmotic lysis – cell-based, P. falciparum Indochina, OD700, 18 h, primary screen (AID 1157). Particulars: P. falciparum Indochina infected erythrocytes, osmotic lysis OD700, 18 h; higher = more signal, called active from +8 up or from −8 down.
Assay [7] can be described thus: S6 kinase pathway phospho-S6 level changes – cell-based, A549, cytoblot, luminescence, serum-stimulated, primary screen (AID 1158).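 Also: serum-stimulated A549 lung adenocarcinoma cells; signal is phosphorylated S6 detected by cytoblot immunostaining with HRP secondary.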 Conditions: 5 h, higher = more signal.
Assay [8] addresses NADPH oxidase 2 (Homo sapiens) (UniProt P04839). Put plainly: compounds shifting NOX2 Amplex Red fluorescence – cell-based, HEK293-NOX2, PMA-stimulated, NOX inhibitor project, primary screen (AID 1159). Also: test concentration not given here. Particulars: 45 min, higher = more signal, called active from +8 up or from −8 down.
Assay [9] addresses NADPH oxidase 4 (Homo sapiens) (UniProt Q9NPH5). Nature of the assay: compounds shifting NOX4 Amplex Red fluorescence – cell-based, HEK293-NOX4, tetracycline-induced, NOX inhibitor project, primary screen (AID 1160). Conditions: HEK293-NOX4, Amplex Red H2O2 fluorescence, 45 min; higher = more signal, called active from +8 up or from −8 down.
Assay [10] has as its target NADPH oxidase 5 (Homo sapiens) (UniProt Q96PH1). Nature of the assay: compounds shifting NOX5 Amplex Red fluorescence – cell-based, HEK293-NOX5, NOX inhibitor project, primary screen (AID 1161). Particulars: HEK293-NOX5, ionomycin, 45 min, higher = more signal.
The nature of assay [11]: compound effects on lung adenocarcinoma cell viability – A549, calcein-AM fluorescence, 48 h, basal, profiling panel (AID 1162). Also: test concentration not given here. Conditions: higher = more signal.
Assay [12] is described as follows: compound effects on differentiated 3T3-L1 adipocyte viability – cell-based, 3T3-L1 adipocytes, calcein-AM fluorescence, 48 h, basal, profiling panel (AID 1163). Also: test concentration not given here. Conditions: 3T3-L1 adipocytes viability, higher = more signal.
Assay [13] is described as follows: compound effects on hepatocellular carcinoma cell viability – HepG2, calcein-AM fluorescence, 48 h, basal, profiling panel (AID 1164). Also: test concentration not given here. Conditions: higher = more signal.
Assay [14] can be described thus: compound effects on multiple myeloma cell viability – MM1S, calcein-AM fluorescence, 48 h, basal, profiling panel (AID 1165). Also: test concentration not given here. Conditions: higher = more signal.
The nature of assay [15]: calcein-AM signal in unstimulated myeloma cells – cell-based, calcein-AM fluorescence, 48 h, PK04 Diversity Set, profiling panel (AID 1166).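 Also: cells grown under basal conditions without added stimulus; test concentration not given here.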 Particulars: RPMI8226 myeloma viability, higher = more signal.
Assay [16] in a line: JC-1 mitochondrial signal, unstimulated HepG2 cells – cell-based, JC-1 fluorescence, 24 h, 100 nL compound, profiling panel (AID 1167). Also: test concentration not given here. Conditions: HepG2 mitochondrial potential, higher = more signal.
Assay [17] is described as follows: JC-1 mitochondrial signal, unstimulated adipocytes – cell-based, JC-1 fluorescence, 3T3-L1 adipocytes, 24 h, 100 nL compound, profiling panel (AID 1168). Also: test concentration not given here. Conditions: JC-1 mitochondrial fluorescence, higher = more signal, called active from +8 up or from −8 down.
A short description of assay [18]: JC-1 mitochondrial signal, unstimulated myeloma cells – cell-based, JC-1 fluorescence, RPMI8226, 24 h, 100 nL compound, profiling panel (AID 1169). Also: test concentration not given here. Particulars: JC-1 mitochondrial potential fluorescence, higher = more signal.
The nature of assay [19]: JC-1 mitochondrial signal, unstimulated MM1S myeloma – cell-based, JC-1 fluorescence, 24 h, 100 nL compound, profiling panel (AID 1170). Also: test concentration not given here. Particulars: MM1S mitochondrial potential, higher = more signal.
Assay [20] is described as follows: resazurin metabolic signal in A549 cells – cell-based, resazurin fluorescence, 24 h, PK04 Diversity Set, profiling panel (AID 1171). Also: test concentration not given here. Conditions: A549 viability, higher = more signal, called active from +8 up or from −8 down.

Chain of NADPH oxidase 4 (Homo sapiens) (Q9NPH5 whole entry, looked up): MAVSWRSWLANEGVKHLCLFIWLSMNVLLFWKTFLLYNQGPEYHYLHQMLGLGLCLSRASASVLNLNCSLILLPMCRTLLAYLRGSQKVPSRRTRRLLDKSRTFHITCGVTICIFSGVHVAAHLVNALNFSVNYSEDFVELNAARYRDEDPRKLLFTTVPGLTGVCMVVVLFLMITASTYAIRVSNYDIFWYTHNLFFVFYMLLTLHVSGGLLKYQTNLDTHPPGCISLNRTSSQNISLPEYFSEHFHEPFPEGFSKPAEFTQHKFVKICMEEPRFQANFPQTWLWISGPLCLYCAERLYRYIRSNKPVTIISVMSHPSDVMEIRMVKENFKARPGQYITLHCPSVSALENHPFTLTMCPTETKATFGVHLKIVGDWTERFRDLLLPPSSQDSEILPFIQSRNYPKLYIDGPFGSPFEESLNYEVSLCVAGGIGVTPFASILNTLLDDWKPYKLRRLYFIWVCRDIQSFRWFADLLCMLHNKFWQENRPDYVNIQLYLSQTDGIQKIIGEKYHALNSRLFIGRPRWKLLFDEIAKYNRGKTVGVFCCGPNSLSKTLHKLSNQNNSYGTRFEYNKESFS
Chain of NADPH oxidase 5 (Homo sapiens) (Q96PH1 whole entry, looked up): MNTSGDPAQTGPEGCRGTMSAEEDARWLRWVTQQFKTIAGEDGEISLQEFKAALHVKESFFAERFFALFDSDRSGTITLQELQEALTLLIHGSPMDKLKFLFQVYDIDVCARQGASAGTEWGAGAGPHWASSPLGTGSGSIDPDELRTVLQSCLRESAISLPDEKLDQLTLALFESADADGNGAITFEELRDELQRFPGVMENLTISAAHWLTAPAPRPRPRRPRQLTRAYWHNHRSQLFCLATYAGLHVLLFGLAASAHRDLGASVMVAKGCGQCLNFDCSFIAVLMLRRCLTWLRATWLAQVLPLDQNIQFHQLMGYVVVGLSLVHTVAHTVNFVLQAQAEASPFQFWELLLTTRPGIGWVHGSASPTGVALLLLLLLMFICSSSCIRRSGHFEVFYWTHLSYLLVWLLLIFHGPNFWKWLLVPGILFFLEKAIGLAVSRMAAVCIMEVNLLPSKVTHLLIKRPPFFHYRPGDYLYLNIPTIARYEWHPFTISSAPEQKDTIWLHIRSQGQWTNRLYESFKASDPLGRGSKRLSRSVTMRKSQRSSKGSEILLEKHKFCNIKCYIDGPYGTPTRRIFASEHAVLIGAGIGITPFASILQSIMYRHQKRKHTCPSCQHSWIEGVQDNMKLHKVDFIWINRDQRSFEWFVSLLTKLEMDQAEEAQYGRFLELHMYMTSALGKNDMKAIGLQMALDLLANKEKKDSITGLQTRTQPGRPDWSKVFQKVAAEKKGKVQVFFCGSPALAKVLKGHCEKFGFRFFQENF
Chain of NADPH oxidase 2 (Homo sapiens) (P04839 whole entry, looked up): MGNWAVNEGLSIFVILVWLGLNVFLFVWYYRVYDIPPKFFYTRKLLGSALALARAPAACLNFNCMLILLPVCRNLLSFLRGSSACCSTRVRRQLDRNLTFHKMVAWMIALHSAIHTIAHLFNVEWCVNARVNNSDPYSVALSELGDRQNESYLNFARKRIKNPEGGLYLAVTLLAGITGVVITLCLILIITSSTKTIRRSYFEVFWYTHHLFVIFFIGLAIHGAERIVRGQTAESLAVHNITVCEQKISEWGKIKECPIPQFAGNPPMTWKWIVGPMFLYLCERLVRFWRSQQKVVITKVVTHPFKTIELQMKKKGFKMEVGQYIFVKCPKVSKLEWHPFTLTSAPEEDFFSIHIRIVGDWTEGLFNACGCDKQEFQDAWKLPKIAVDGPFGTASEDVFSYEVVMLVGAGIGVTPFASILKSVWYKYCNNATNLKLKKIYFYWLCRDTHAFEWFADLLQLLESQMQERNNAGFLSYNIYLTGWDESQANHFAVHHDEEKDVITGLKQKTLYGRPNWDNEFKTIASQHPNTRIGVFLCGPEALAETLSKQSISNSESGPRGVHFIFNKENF

`COc1ccc(CCNC(=O)[C@@H]2c3ccccc3C(=O)N(Cc3ccccc3OC)[C@H]2c2ccc(CO)cc2)cc1`: the z-score was -0.499 (inactive) in assay [1]; 3.02 (inactive) in assay [3]; 0.0323 (inactive) in assay [4]; 0.709 (inactive) in assay [5]; -0.0383 (inactive) in [6]; -0.0817 in assay [7]. The z-score in assay [8] was -1.31 (inactive); in [9], -0.213 (inactive); in assay [10] it was -2.09; in assay [11] it was 0.41; in assay [12] it was -0.219; in [13], -0.147. Also, the z-score is -0.147 in [14]; 0.245 in assay [15]; 1.22 in assay [16]; -0.822 (inactive) in [17]; -0.167 in assay [18]; -0.42 in assay [19]. Also, the z-score in assay [20] is 1.58 (inactive). Besides, in [2], the composite z-score is -0.0303.

Consider `CC(C)C[C@@H]1NC(=O)[C@@H]2C[C@H](C(=O)NCCCCCCNC(=O)CS)[C@H](c3cccc(OCCO)c3)N2C1=O`, for which the z-score in assay [1] was -1.05 (inactive); in [3], 7.13 (inactive); in assay [4], 1.57 (inactive); in assay [5] it was 1.01 (inactive); in [6] it was 0.792 (inactive); in assay [7] it was -0.485. The z-score in [8] was 1.56 (inactive); in assay [9], 0.427 (inactive); in assay [10], -0.196; in [11], 0.028; in [12] it was -0.0252; in [13], 0.134. The z-score in assay [14] was -0.505; in assay [15], -0.587; in [16], -0.946; in [17], -0.185 (inactive); in [18], -0.217; in assay [19], -0.165. The z-score in [20] was 0.457 (inactive). The compound also came in with a composite z-score in [2] of 0.196.

For `O=C1c2ccccc2[C@@]2(Cc3ccccc3N(Cc3ccccc3)C2=O)[C@H](c2ccc(CO)cc2)N1Cc1ccccc1Cl`, the z-score in assay [1] was -0.29 (inactive); in assay [3], 0.705 (inactive); in assay [4], 0.387 (inactive); in assay [5], -0.113 (inactive); in assay [6] it was 0.18 (inactive); in [7], 0.272. The z-score in assay [8] was -0.534 (inactive); in [9], -0.644 (inactive); in [10], -1.11; in assay [11] it was -0.334; in assay [12] it was 0.331; in [13], -0.826. Besides, the z-score in [14] is -0.411; in assay [15], 0.139; in assay [16], 1.1; in assay [17] it was -0.407 (inactive); in assay [18], -0.972; in [19] it was -0.316. In addition, the z-score in assay [20] was -0.166 (inactive). In assay [2], the composite z-score is -0.0479.

For the compound `COC(=O)[C@@]1(Cc2ccccc2)[C@H]2c3cc(C(=O)N(C)C)n(Cc4ccc(S(C)(=O)=O)cc4)c3C[C@H]2CN1C(=O)c1ccccc1`, the z-score in assay [1] is -1.77 (inactive); in assay [3] it was 1.5 (inactive); in assay [4], 0.542 (inactive); in assay [5], 1.95 (inactive); in [6], 0.814 (inactive); in assay [7] it was 0.393. Also, the z-score in assay [8] is 1.12 (inactive); in [9], -2.78 (inactive); in assay [10] it was -2.6; in [11], -1.12; in [12] it was 1.09; in assay [13], -0.827. Besides, the z-score in assay [14] is 0.0168; in [15], -1.39; in assay [16], 2.64; in [17], -1.06 (inactive); in [18], -0.656; in assay [19] it was 0.485. Besides, in assay [20], the z-score is -1.59 (inactive). The compound further registered a composite z-score in assay [2] of 0.71.

As to `Cc1ccc(S[C@]2(C(=O)NCCCN(C)C)CC(=O)N(C3Cc4ccccc4C3)[C@@H]2c2ccc(CO)cc2I)cc1`, the z-score was -0.759 (inactive) in assay [1]; 4.32 (inactive) in [3]; 0.903 (inactive) in assay [4]; 0.925 (inactive) in assay [5]; 0.352 (inactive) in [6]; -0.0249 in [7]. The z-score in assay [8] was 0.914 (inactive); in [9], -1.12 (inactive); in assay [10] it was 2.56; in assay [11], 0.691; in assay [12], -0.749; in [13] it was -0.563. Further, the z-score was -2.64 in assay [14]; -2.5 in assay [15]; -0.188 in assay [16]; -1.28 (inactive) in [17]; -0.201 in assay [18]; -1.09 in assay [19]. Also, in [20], the z-score is 0.471 (inactive). In assay [2], this compound came in with a composite z-score of -0.0882.

With `C=C(COC)/C(=C/C[C@H](OC(C)=O)c1ccccc1OCCO)c1cc(C(=O)OC)ccc1OC`, the z-score in assay [1] is 0.311 (inactive); in [3], 8.11 (active); in assay [4] it was 1.02 (inactive); in [5], 0.454 (inactive); in [6] it was -0.897 (inactive); in [7], 1.52. Moreover, the z-score in assay [8] was -0.688 (inactive); in assay [9], 0.0021 (inactive); in assay [10] it was -1.97; in [11] it was -0.168; in [12], 1.66; in [13] it was -0.63. The z-score was -3.06 in [14]; -1.74 in [15]; 0.532 in assay [16]; -0.112 (inactive) in assay [17]; 0.0983 in [18]; -1.29 in [19]. In [20], the z-score was -0.0553 (inactive). For the same compound, the composite z-score in [2] was -0.145.

For `CCCN1C(=O)[C@@]2(c3ccc([N+](=O)[O-])cc3)CC(=O)N(CC34CC5CC(CC(C5)C3)C4)[C@@H]2c2ccc(CO)cc21`, the z-score in assay [1] was -0.803 (inactive); in assay [3], 0.336 (inactive); in assay [4], 0.0149 (inactive); in [5], 0.519 (inactive); in [6] it was -0.312 (inactive); in assay [7], -0.574. For the same compound, the z-score in assay [8] is 0.658 (inactive); in assay [9], 0.148 (inactive); in [10], 0.631; in assay [11], 0.129; in assay [12], -0.4; in assay [13] it was -0.301. The z-score in assay [14] was -0.194; in [15], 0.448; in [16] it was -0.885; in assay [17], -0.656 (inactive); in [18], 0.282; in assay [19] it was -0.315. The z-score in [20] was 0.0382 (inactive). In addition, the composite z-score in assay [2] is 0.334.

Take `CC(C)(C)OC(=O)CC[C@@]1(C(=O)NCCN2CCOCC2)N=C(c2ccc(OCCCO)cc2)O[C@@H]1c1ccccc1CN=[N+]=[N-]`: the z-score in assay [1] was -0.936 (inactive); in assay [3], 24.4 (active); in [4] it was 11.3 (active); in assay [5], 0.0031 (inactive); in assay [6] it was 1.21 (inactive); in [7], -0.464. In addition, the z-score was 0.73 (inactive) in assay [8]; 1.46 (inactive) in assay [9]; 1.54 in assay [10]; -0.34 in assay [11]; -0.502 in assay [12]; 0.463 in [13]. Besides, the z-score in assay [14] was -0.0725; in assay [15], -0.749; in [16] it was 0.777; in assay [17] it was -0.916 (inactive); in assay [18], -0.29; in assay [19], -0.586. Moreover, the z-score in assay [20] is 0.973 (inactive). In assay [2], this compound yielded a composite z-score of -0.0255.

With `COC(=O)[C@@]1(Cc2ccc(F)cc2)[C@H]2c3cc(C(=O)N(C)C)n(C)c3C[C@H]2CN1C(=O)c1ccccc1`, the z-score is -1.18 (inactive) in assay [1]; 0.404 (inactive) in assay [3]; 0.149 (inactive) in assay [4]; -0.898 (inactive) in assay [5]; 0.545 (inactive) in assay [6]; -0.8 in assay [7]. The z-score is 0.323 (inactive) in assay [8]; -0.0748 (inactive) in assay [9]; -0.552 in assay [10]; 0.888 in [11]; -0.0909 in assay [12]; -0.408 in assay [13]. For the same compound, the z-score is -0.364 in assay [14]; -0.119 in assay [15]; 0.216 in assay [16]; -0.574 (inactive) in [17]; -0.325 in [18]; -0.481 in assay [19]. Moreover, the z-score in assay [20] was -0.452 (inactive). In assay [2], this compound returned a composite z-score of 0.113.
